Assay results from the supplement of paper PMC4466140.

target: CaNbp2; test: SPOT peptide array binding signal intensity (averaged, normalized) (arbitrary units (background-subtracted, floor 0; scale differs between SH3 domains)); higher = stronger binding of the SH3 domain to the peptide
Summary of the method: (§1)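 Four yeast species supplied the SH3 domains, which were expressed as GST fusions in E. coli BL21(DE3) and purified on glutathione Sepharose. Incubation with cellulose membranes carrying synthetic 15-mer peptides, cysteines exchanged for serines, ran overnight at 4°C at 10 μg/ml in TBS-based blocking buffer. Binding signal is reported as normalized, background-subtracted spot intensity averaged over replicates, in arbitrary units not shared between domains.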

Binder	SPOT peptide array binding signal intensity
PKRRAPPPVPKKPSS	3070

target: CaRvs167; test: as above
Summary of the method: as §1

Binder	SPOT peptide array binding signal intensity
PKRRAPPPVPKKPSS	104

target: CaRvs167-3; test: as above
Summary of the method: as §1

Binder	SPOT peptide array binding signal intensity
PKRRAPPPVPKKPSS	7.5

target: CaSho1; test: as above
Summary of the method: as §1

Binder	SPOT peptide array binding signal intensity
PKRRAPPPVPKKPSS	93

target: CaSla1-D1-D2; test: as above
Summary of the method: as §1

Binder	SPOT peptide array binding signal intensity
PKRRAPPPVPKKPSS	3270

target: CaSla1-D3; test: as above
Summary of the method: as §1

Binder	SPOT peptide array binding signal intensity
PKRRAPPPVPKKPSS	1040

target: ScAbp1; test: as above
Summary of the method: as §1

Binder	SPOT peptide array binding signal intensity
PKRRAPPPVPKKPSS	3020

target: ScBbc1; test: as above
Summary of the method: as §1

Binder	SPOT peptide array binding signal intensity
PKRRAPPPVPKKPSS	651

target: ScBem1-D1; test: as above
Summary of the method: as §1

Binder	SPOT peptide array binding signal intensity
PKRRAPPPVPKKPSS	40

target: ScBzz1-D1; test: as above
Summary of the method: as §1

Binder	SPOT peptide array binding signal intensity
PKRRAPPPVPKKPSS	2560

target: ScBzz1-D2; test: as above
Summary of the method: as §1

Binder	SPOT peptide array binding signal intensity
PKRRAPPPVPKKPSS	83.5

target: ScCyk3; test: as above
Summary of the method: as §1

Binder	SPOT peptide array binding signal intensity
PKRRAPPPVPKKPSS	6

target: ScFus1; test: as above
Summary of the method: as §1

Binder	SPOT peptide array binding signal intensity
PKRRAPPPVPKKPSS	14

target: ScHof1; test: as above
Summary of the method: as §1

Binder	SPOT peptide array binding signal intensity
PKRRAPPPVPKKPSS	≤ 0

target: ScHse1; test: as above
Summary of the method: as §1

Binder	SPOT peptide array binding signal intensity
PKRRAPPPVPKKPSS	326

target: ScLsb1; test: as above
Summary of the method: as §1

Binder	SPOT peptide array binding signal intensity
PKRRAPPPVPKKPSS	488

target: ScLsb2; test: as above
Summary of the method: as §1

Binder	SPOT peptide array binding signal intensity
PKRRAPPPVPKKPSS	800

target: ScLsb3; test: as above
Summary of the method: as §1

Binder	SPOT peptide array binding signal intensity
PKRRAPPPVPKKPSS	4240

target: ScLsb4; test: as above
Summary of the method: as §1

Binder	SPOT peptide array binding signal intensity
PKRRAPPPVPKKPSS	78.5

target: ScMyo3; test: as above
Summary of the method: as §1

Binder	SPOT peptide array binding signal intensity
PKRRAPPPVPKKPSS	865

target: ScMyo5; test: as above
Summary of the method: as §1

Binder	SPOT peptide array binding signal intensity
PKRRAPPPVPKKPSS	436

target: ScNbp2; test: as above
Summary of the method: as §1

Binder	SPOT peptide array binding signal intensity
PKRRAPPPVPKKPSS	5110

target: ScPex13; test: as above
Summary of the method: as §1

Binder	SPOT peptide array binding signal intensity
PKRRAPPPVPKKPSS	560

target: ScRvs167; test: as above
Summary of the method: as §1

Binder	SPOT peptide array binding signal intensity
PKRRAPPPVPKKPSS	1250

target: ScSho1; test: as above
Summary of the method: as §1

Binder	SPOT peptide array binding signal intensity
PKRRAPPPVPKKPSS	1580

target: ScSla1-D1-D2; test: as above
Summary of the method: as §1

Binder	SPOT peptide array binding signal intensity
PKRRAPPPVPKKPSS	3720

target: ScSla1-D3; test: as above
Summary of the method: as §1

Binder	SPOT peptide array binding signal intensity
PKRRAPPPVPKKPSS	1510

target: SpAbp1-D1; test: as above
Summary of the method: as §1

Binder	SPOT peptide array binding signal intensity
PKRRAPPPVPKKPSS	1910

target: SpBbc1; test: as above
Summary of the method: as §1

Binder	SPOT peptide array binding signal intensity
PKRRAPPPVPKKPSS	144

target: SpBzz1-D1; test: as above
Summary of the method: as §1

Binder	SPOT peptide array binding signal intensity
PKRRAPPPVPKKPSS	2040

target: SpBzz1-D2; test: as above
Summary of the method: as §1

Binder	SPOT peptide array binding signal intensity
PKRRAPPPVPKKPSS	863

target: SpCyk3; test: as above
Summary of the method: as §1

Binder	SPOT peptide array binding signal intensity
PKRRAPPPVPKKPSS	2.5

target: SpHof1; test: as above
Summary of the method: as §1

Binder	SPOT peptide array binding signal intensity
PKRRAPPPVPKKPSS	165

target: SpHof1-2; test: as above
Summary of the method: as §1

Binder	SPOT peptide array binding signal intensity
PKRRAPPPVPKKPSS	21

target: SpHof1-3; test: as above
Summary of the method: as §1

Binder	SPOT peptide array binding signal intensity
PKRRAPPPVPKKPSS	290

target: SpHse1; test: as above
Summary of the method: as §1

Binder	SPOT peptide array binding signal intensity
PKRRAPPPVPKKPSS	143

target: SpLsb1; test: as above
Summary of the method: as §1

Binder	SPOT peptide array binding signal intensity
PKRRAPPPVPKKPSS	1820

target: SpLsb4; test: as above
Summary of the method: as §1

Binder	SPOT peptide array binding signal intensity
PKRRAPPPVPKKPSS	1020

target: SpMyo1; test: as above
Summary of the method: as §1

Binder	SPOT peptide array binding signal intensity
PKRRAPPPVPKKPSS	584

target: SpNbp2; test: as above
Summary of the method: as §1

Binder	SPOT peptide array binding signal intensity
PKRRAPPPVPKKPSS	38.5

target: SpPex13; test: as above
Summary of the method: as §1

Binder	SPOT peptide array binding signal intensity
PKRRAPPPVPKKPSS	11

target: SpRvs167; test: as above
Summary of the method: as §1

Binder	SPOT peptide array binding signal intensity
PKRRAPPPVPKKPSS	803

target: SpSla1-D1-D2; test: as above
Summary of the method: as §1

Binder	SPOT peptide array binding signal intensity
PKRRAPPPVPKKPSS	1990

target: SpSla1-D3; test: as above
Summary of the method: as §1

Binder	SPOT peptide array binding signal intensity
PKRRAPPPVPKKPSS	≤ 0
